# Measurements as given in PMC7862700, “An all-to-all approach to the identification of sequence-specific readers for epigenetic DNA modifications on cytosine”.
# Key:
# Experiment in all cases: DAPPL (digital affinity profiling via proximity ligation, sequencing); 10 mM Tris-HCl pH 7.5, 50 mM NaCl, 1 mM DTT, 4% glycerol, room temperature, 30 min; GST-TFs on glutathione beads, 16-mer random dsDNA library, 0.1% formaldehyde crosslink after washing; high values mean tight binding
# Conditions in all cases: protein: recombinant; tags: N-terminal GST; dsDNA, one strand shown
# FLI1 = target: T1, FLI1 (Homo sapiens, UniProt Q01543 1-452)
# T1 sequence: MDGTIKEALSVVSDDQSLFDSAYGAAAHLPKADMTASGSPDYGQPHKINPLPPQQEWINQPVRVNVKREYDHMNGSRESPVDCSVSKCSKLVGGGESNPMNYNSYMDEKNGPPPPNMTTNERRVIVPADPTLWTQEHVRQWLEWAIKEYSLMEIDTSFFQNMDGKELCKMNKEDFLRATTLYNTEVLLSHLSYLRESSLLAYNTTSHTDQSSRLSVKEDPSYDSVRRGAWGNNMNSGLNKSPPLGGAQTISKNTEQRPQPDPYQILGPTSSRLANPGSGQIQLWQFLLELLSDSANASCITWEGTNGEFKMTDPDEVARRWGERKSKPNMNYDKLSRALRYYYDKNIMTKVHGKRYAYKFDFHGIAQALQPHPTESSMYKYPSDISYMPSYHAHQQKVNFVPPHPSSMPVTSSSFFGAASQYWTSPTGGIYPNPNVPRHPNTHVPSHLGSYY
# How it was run: (§1)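 Human transcription factors fused to GST were expressed in yeast, captured on glutathione beads, given DNA barcodes and pooled with a GST-only negative control. Pools were incubated with 200 nmole of a 16-mer random double-stranded DNA library in Tris/NaCl/DTT/glycerol buffer at room temperature for 30 min. They were then washed, crosslinked with 0.1% formaldehyde, proximity-ligated (BsaI/T4 ligase, 1 h, 37 °C), PCR-amplified and sequenced on an Illumina NextSeq500. Binding signal is each 6-mer's read frequency for a factor divided by its frequency for the GST control.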
# ELK1 = target: T2, ELK1 (Homo sapiens, UniProt P19419 1-428)
# T2 sequence: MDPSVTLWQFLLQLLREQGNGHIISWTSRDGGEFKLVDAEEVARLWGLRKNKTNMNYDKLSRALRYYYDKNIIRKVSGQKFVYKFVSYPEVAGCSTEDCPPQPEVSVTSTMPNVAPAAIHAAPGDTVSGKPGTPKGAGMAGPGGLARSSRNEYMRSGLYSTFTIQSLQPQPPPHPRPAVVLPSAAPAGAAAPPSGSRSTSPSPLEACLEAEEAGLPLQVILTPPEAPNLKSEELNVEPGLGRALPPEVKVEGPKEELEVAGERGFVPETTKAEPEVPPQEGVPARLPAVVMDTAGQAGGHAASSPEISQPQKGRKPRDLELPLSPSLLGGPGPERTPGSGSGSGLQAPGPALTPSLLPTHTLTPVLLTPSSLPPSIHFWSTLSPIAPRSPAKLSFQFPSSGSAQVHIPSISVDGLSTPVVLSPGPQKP
# How it was run: as §1
# ELF1 = ELF1 (Homo sapiens, UniProt P32519 1-619)
# Chain of ELF1 (P32519 whole entry): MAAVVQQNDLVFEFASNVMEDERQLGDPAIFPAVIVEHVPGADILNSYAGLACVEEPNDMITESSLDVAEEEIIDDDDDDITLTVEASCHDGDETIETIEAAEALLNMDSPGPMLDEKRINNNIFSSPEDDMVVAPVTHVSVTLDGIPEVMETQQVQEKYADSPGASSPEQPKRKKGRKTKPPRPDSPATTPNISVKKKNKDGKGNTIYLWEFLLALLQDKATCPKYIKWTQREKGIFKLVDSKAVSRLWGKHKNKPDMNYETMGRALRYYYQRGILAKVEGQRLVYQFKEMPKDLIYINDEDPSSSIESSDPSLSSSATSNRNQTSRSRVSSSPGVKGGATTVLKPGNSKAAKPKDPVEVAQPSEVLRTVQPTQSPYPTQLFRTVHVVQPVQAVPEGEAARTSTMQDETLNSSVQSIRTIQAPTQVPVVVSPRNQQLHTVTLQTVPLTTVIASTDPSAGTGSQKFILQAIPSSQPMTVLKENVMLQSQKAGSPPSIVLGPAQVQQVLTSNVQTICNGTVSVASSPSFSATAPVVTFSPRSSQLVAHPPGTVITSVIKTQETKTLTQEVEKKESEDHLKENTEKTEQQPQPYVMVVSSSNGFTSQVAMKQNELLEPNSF
# How it was run: as §1
# EHF = target: T3, EHF (Homo sapiens, UniProt Q9NZC4 1-300)
# T3 sequence: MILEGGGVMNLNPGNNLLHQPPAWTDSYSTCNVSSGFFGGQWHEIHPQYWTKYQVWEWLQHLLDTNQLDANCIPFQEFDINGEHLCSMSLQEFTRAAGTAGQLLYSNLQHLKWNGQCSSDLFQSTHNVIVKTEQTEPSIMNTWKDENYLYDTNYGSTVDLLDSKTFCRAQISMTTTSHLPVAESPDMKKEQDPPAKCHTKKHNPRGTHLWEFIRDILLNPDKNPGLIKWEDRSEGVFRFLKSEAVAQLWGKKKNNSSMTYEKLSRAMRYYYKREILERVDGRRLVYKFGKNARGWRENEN
# How it was run: as §1
# SPIB = SPIB (Homo sapiens, UniProt Q01892 1-262)
# Chain of SPIB (Q01892 whole entry): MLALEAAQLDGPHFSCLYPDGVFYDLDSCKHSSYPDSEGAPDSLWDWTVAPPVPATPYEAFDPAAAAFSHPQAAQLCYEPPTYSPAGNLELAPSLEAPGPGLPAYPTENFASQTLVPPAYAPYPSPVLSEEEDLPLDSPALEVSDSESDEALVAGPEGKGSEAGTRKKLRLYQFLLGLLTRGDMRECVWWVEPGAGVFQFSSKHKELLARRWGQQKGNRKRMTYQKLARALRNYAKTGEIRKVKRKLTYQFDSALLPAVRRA
# How it was run: as §1
# SPIC = target: T4, SPIC (Homo sapiens, UniProt Q8N5J4 1-248)
# T4 sequence: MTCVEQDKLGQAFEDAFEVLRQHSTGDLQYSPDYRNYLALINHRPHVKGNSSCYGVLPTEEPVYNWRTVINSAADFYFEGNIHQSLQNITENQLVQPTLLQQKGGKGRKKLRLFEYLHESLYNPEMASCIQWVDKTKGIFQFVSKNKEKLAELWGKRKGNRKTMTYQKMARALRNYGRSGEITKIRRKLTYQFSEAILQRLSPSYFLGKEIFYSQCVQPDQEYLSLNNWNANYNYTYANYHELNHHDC
# How it was run: as §1
# ELF4 = ELF4 (Homo sapiens, UniProt Q99607 1-663)
# Chain of ELF4 (Q99607 whole entry): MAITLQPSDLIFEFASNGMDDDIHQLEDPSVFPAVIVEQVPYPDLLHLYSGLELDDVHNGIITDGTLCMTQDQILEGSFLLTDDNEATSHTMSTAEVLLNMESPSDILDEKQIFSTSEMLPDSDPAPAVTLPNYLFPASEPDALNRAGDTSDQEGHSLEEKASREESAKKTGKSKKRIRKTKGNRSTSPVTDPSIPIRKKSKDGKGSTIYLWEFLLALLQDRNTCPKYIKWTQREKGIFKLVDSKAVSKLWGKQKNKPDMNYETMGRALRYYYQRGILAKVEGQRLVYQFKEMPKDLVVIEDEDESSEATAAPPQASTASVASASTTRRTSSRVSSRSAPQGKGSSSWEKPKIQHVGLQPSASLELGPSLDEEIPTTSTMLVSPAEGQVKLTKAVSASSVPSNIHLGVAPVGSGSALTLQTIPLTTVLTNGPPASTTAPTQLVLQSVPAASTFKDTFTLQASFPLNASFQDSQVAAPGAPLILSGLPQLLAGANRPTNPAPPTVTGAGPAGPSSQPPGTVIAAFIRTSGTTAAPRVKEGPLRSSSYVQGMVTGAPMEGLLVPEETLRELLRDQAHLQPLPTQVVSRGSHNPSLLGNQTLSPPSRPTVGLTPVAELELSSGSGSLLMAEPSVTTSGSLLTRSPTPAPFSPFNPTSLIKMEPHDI
# How it was run: as §1
# ELK4 = target: T5, ELK4 (Homo sapiens, UniProt P28324-2 1-405)
# T5 sequence: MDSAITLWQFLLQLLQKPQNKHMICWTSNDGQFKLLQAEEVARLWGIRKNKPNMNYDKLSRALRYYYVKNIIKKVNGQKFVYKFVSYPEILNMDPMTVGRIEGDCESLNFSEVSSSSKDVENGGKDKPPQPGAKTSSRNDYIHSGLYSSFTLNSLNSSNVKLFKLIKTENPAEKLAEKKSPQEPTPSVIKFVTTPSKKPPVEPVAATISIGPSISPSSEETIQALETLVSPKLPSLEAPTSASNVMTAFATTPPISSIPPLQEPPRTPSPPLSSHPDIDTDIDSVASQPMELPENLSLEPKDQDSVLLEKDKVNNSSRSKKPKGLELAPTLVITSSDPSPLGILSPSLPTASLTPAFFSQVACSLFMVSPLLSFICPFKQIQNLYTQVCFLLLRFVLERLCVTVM
# How it was run: as §1
# ETV1 = ETV1 (Homo sapiens, UniProt P50549 1-477)
# Chain of ETV1 (P50549 whole entry): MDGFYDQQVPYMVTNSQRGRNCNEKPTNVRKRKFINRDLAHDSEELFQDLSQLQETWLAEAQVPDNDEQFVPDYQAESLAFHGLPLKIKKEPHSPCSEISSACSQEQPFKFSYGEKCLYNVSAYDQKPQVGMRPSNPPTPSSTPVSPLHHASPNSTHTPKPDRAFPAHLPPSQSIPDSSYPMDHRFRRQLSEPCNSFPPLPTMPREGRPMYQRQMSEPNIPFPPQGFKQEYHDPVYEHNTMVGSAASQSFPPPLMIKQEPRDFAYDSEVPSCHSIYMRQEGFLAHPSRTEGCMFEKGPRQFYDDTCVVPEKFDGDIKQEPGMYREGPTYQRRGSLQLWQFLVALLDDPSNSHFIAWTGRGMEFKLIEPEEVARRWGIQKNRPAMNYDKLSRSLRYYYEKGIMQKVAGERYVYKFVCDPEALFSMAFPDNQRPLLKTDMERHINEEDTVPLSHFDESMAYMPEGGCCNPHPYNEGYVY
# How it was run: as §1
# ERF = target: T6, ERF (Homo sapiens, UniProt P50548 1-548)
# T6 sequence: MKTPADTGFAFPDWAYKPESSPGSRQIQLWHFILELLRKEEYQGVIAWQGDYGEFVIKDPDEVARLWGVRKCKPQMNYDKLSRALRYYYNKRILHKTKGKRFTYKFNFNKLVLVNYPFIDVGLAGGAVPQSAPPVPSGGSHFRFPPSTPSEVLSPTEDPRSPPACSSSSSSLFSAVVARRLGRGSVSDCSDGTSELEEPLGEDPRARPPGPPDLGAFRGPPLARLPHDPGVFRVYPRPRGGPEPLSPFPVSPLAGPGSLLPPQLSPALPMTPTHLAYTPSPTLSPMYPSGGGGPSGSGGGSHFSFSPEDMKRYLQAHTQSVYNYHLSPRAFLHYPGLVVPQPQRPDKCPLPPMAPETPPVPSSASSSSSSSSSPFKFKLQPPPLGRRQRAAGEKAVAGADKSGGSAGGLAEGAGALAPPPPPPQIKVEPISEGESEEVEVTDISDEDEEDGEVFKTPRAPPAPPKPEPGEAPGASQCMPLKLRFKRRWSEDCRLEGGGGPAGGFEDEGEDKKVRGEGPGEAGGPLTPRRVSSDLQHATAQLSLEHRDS
# How it was run: as §1
# ETV3L = target: T7, ETV3L (Homo sapiens, UniProt Q6ZN32 1-361)
# T7 sequence: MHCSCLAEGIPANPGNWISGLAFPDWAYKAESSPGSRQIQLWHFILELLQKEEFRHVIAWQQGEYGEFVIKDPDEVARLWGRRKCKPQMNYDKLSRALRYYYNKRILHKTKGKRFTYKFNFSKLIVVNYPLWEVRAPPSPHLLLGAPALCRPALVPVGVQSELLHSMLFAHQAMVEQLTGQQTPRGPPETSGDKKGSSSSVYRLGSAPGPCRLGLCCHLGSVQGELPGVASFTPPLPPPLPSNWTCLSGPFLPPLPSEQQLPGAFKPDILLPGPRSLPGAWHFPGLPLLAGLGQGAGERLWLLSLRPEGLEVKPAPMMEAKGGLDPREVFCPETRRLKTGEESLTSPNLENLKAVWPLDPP
# How it was run: as §1
# ETS2 = target: T8, ETS2 (Homo sapiens, UniProt P15036 1-469)
# T8 sequence: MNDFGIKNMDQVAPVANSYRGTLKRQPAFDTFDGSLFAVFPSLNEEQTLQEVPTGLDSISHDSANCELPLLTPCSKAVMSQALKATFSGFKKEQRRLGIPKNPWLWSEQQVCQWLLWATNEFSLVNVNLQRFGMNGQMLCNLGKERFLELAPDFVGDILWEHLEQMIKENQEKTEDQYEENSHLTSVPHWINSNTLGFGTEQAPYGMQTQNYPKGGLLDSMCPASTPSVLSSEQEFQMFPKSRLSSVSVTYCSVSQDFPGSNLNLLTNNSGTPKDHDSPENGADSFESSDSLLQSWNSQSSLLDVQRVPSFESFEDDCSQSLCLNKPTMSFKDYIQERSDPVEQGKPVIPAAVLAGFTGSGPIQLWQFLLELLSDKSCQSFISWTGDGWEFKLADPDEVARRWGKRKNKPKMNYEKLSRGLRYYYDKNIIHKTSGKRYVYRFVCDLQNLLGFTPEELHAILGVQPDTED
# How it was run: as §1
# ETV7 = target: T9, ETV7 (Homo sapiens, UniProt Q9Y603 1-341)
# T9 sequence: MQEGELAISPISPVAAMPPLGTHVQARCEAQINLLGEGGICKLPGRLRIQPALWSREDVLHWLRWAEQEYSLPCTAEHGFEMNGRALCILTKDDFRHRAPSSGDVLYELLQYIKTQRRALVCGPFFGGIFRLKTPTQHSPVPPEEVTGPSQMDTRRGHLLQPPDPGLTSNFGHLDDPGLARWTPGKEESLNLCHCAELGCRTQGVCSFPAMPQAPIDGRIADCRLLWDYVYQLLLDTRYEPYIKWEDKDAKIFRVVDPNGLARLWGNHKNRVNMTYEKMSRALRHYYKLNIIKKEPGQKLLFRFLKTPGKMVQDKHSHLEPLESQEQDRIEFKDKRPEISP
# How it was run: as §1
# ETV3 = target: T10, ETV3 (Homo sapiens, UniProt P41162-2 1-143)
# T10 sequence: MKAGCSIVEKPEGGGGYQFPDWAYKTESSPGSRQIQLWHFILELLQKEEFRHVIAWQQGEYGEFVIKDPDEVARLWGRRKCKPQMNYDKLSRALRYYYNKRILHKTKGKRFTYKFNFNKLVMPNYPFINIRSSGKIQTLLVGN
# How it was run: as §1
# ERG = target: T11, ERG (Homo sapiens, UniProt P11308 1-479)
# T11 sequence: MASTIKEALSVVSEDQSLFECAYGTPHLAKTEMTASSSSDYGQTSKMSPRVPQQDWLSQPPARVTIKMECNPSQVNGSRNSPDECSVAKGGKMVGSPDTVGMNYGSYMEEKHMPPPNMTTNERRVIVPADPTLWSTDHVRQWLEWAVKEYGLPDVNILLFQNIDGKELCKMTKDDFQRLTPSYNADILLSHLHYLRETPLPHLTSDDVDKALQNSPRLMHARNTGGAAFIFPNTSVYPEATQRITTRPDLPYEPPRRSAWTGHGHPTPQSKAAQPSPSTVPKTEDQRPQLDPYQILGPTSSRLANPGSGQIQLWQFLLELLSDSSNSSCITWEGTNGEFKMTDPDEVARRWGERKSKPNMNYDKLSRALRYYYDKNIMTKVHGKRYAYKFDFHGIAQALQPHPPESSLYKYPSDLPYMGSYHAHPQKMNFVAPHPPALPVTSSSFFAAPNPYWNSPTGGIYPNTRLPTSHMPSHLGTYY
# How it was run: as §1
# ELK3 = target: T12, ELK3 (Homo sapiens, UniProt P41970 1-407)
# T12 sequence: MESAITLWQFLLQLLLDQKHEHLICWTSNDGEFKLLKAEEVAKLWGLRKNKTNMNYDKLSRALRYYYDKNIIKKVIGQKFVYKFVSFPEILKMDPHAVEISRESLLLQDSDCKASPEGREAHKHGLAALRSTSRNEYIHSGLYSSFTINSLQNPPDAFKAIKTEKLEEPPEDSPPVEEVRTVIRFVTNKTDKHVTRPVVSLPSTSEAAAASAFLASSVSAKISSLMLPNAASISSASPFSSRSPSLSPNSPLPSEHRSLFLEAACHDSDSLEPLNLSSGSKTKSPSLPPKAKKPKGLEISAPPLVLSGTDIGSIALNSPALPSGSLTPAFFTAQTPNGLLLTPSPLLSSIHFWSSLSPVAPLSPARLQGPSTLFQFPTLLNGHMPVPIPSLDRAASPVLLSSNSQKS
# How it was run: as §1
Sequence,binding signal (FLI1),binding signal (ELK1),binding signal (ELF1),binding signal (EHF),binding signal (SPIB),binding signal (SPIC),binding signal (ELF4),binding signal (ELK4),binding signal (ETV1),binding signal (ERF),binding signal (ETV3L),binding signal (ETS2),binding signal (ETV7),binding signal (ETV3),binding signal (ERG),binding signal (ELK3)
GATGGG,"1.03 fold enrichment (6-mer frequency, TF over GST control)","1.02 fold enrichment (6-mer frequency, TF over GST control)","1 fold enrichment (6-mer frequency, TF over GST control)","1.02 fold enrichment (6-mer frequency, TF over GST control)","1.12 fold enrichment (6-mer frequency, TF over GST control)","1.08 fold enrichment (6-mer frequency, TF over GST control)","1.01 fold enrichment (6-mer frequency, TF over GST control)","1.01 fold enrichment (6-mer frequency, TF over GST control)","1.04 fold enrichment (6-mer frequency, TF over GST control)","1 fold enrichment (6-mer frequency, TF over GST control)","1.02 fold enrichment (6-mer frequency, TF over GST control)","1 fold enrichment (6-mer frequency, TF over GST control)","1.03 fold enrichment (6-mer frequency, TF over GST control)","1.04 fold enrichment (6-mer frequency, TF over GST control)",,
CTCGGG,"1.06 fold enrichment (6-mer frequency, TF over GST control)",,"1.09 fold enrichment (6-mer frequency, TF over GST control)",,"1.03 fold enrichment (6-mer frequency, TF over GST control)",,,,"1.03 fold enrichment (6-mer frequency, TF over GST control)","1.02 fold enrichment (6-mer frequency, TF over GST control)","1.09 fold enrichment (6-mer frequency, TF over GST control)",,,"1 fold enrichment (6-mer frequency, TF over GST control)","1.03 fold enrichment (6-mer frequency, TF over GST control)","1.05 fold enrichment (6-mer frequency, TF over GST control)"
